From PubChem BioAssay
ELG1 genotoxic: genotoxicity induction in ELG1-luciferase HEK293T cells. HEK293T ELG1-luciferase reporter, luminescence, 16 h. Potency, µM (series often up to 46 µM), without a hit: top-dose activity change, positive = activation, most hits filed as activators. 330,000 compounds, 1.3% hits. AID 504466; also: % of control where 0% means no effect; nearly all actives have a fitted effect of over 60% in size
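Step 1: seed 2,000 HEK293T ELG1-luciferase cells per well. Step 2: add compound or DMSO, incubate 16 hr at 37 °C. Step 3: ONE-Glo, 30 min at room temperature, read luminescence.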
Rab9 prom act: Rab9 promoter activation | 320,000 compounds, 2.8% hits | Huh7 Rab9 promoter-luciferase reporter, luminescence, 24 h | AID 485297 | Potency, µM (series often up to 9.22 µM), without a hit: at the top dose activation, negative = inhibition, hits mostly activators; also: % of control where 0% means no effect; nearly all actives have a fitted effect of over 60% in size
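Huh7 reporter line, Rab9 promoter upstream of luciferase. Compound exposure 24 h at 37 °C in reduced-serum medium with 10% FBS. Read-out: luminescence.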
KinaseGlo FLuc: Kinase-Glo luciferase inhibition (counter-screen); Q27757; Kinase-Glo luciferase, ATP luminescence, 8 min; Potency, µM (doses to about 38.3 µM), for inactives: top-dose activity change, negative = inhibition, hits mostly inhibitors; 200,000 compounds, 0.28% hits; also: % is scaled to controls: 0 for no effect and ±100 for the full control effect; nearly all actives have a fitted effect of over 60% in size
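Compounds were added to a substrate mix at pH 7.2 (50 mM imidazole, 10 uM ATP, within the enzyme's linear range), followed by Kinase-Glo detection reagent; luminescence was measured after 8 minutes at ambient temperature.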
NPC1 promoter act: activators of NPC1 promoter. Potency, µM (top dose mostly 9.22 µM), for the others: at the highest dose activation, most hits filed as activators. Huh7 NPC1 promoter luciferase reporter, 24 h. AID 485313. 320,000 compounds, 2.4% hits; also: % of control where 0% means no effect; nearly all actives have a fitted effect of over 60% in size
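Stably transfected Huh7 (NPC1 promoter→luciferase), 1500 cells/well in Opti-MEM + 10% FBS, 2 h settle, then compound 24 h at 37 °C. Luminescence after 10 min with Amplite reagent.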
FLuc counter: inhibits or activates purified firefly luciferase, miR-21 counter-screen | 360,000 compounds, 6.9% hits | Potency, µM (titrated, usually from 57.5 µM), for the others: at the highest dose activity change, negative = inhibition, most hits filed as inhibitors | purified FLuc, Km substrates, luminescence inhibition | P08659 | AID 588342;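 also: plate controls were vehicle for no effect and reference inhibitor for full effect; nearly all actives have a fitted effect of over 55% in size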
Target sequence (P08659 whole entry, looked up): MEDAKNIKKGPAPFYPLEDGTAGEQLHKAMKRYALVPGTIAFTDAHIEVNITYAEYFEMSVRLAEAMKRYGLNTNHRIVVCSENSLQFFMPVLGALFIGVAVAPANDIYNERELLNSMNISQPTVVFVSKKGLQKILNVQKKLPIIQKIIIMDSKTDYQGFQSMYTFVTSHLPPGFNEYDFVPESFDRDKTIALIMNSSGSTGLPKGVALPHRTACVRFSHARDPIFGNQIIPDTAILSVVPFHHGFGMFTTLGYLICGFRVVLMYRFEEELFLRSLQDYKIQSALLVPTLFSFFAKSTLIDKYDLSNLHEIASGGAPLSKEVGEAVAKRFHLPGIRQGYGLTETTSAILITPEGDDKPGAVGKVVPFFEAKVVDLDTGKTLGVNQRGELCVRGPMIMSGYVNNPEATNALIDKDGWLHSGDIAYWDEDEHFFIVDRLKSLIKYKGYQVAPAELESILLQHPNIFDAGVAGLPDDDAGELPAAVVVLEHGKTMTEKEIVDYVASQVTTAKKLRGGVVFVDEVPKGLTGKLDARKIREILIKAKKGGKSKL
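Purified P. pyralis luciferase, 10 nM final, with Km-level 10 uM D-luciferin and 10 uM ATP in 50 mM Tris acetate pH 7.5, 10 mM Mg acetate, 0.01% Tween-20, 0.05% BSA; 6-point qHTS titration about 60 µM downward; luminescence read.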
SMN2 splice enh: increases expression of the SMN2 splice variant | HEK293 SMN2-luciferase splicing reporter, luminescence, 30-36 h | AID 1458 | 210,000 compounds, 2.8% hits | Potency, µM (doses to about 46.1 µM), for the others: at the highest dose activity change, positive = activation, actives largely listed as activators; also: % of control where 0% means no effect; nearly all actives have a fitted effect of over 55% in size
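HEK293 cells carry an SMN2 […]–luciferase reporter in which exon 7 inclusion puts luciferase in frame. Cells were plated 10-12 h before compound addition, then incubated 30-36 h at 37C. ONE-Glo luminescence was read; sodium butyrate at 4.5 mM final served as control.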
* = called active by the depositor; ? = inconclusive; / = no result shown; [ ] = remark or other dose. Compounds with a hit are over-represented: about 7.5% of the library has one in this group of screens. Calls follow the shape of the dose curve; as a rule, active = well fitted curve in the direction sought with a large enough effect; inconclusive = small, poorly fitted or top-dose-only effect, or another doubt; inactive = no such curve, though single readings can be large; an effect the other way counts as inactive or inconclusive. Potency is read from the fitted curve at half-maximal effect.

SMILES | ELG1 genotoxic | Rab9 prom act | KinaseGlo FLuc | NPC1 promoter act | FLuc counter | SMN2 splice enh
On1c(-c2ccc(Cl)cc2)nc2ccccc21 | 10% | ? | ? | ? | 19µM* | -27%
COc1cccc(N2CCN(C(=O)c3ccc4ccccc4c3)CC2)c1 | -6% | 1% | / | -2% | -15% | /
CS(=O)(=O)N1CCC2(CCCN(C(=O)Nc3cccc(C#N)c3)C2)CC1 | / | / | -1% | / | / | -2%
Cc1ccc(CNC(=O)C(=O)NCC(c2cccnc2)N2CCN(c3ccc(F)cc3)CC2)cc1 (stereo not drawn) | / | / | / | / | 3% | /
O=C(c1ccc(N2C(=O)C3C4CC(C(Br)C4Br)C3C2=O)cc1)N1CCCCC1 (stereo not drawn) | -2% | -3% | / | 2% | -3% | /
CCN(C(=O)Cc1ccccc1OC)c1nnc(-c2ccncc2)s1 | -2% | 2% | -2% | -1% | -18% | -29%
O=c1[nH]c(N/N=C/c2ccc(O)cc2)nc2ccccc12 | 21µM* | 2.2µM* | 0% | ? | 11µM* | 22µM*
NC(=O)C1CCN(C(=O)c2ccc(NC(=O)c3nsc4ccccc34)cc2)CC1 | / | / | / | / | 1.7µM* | /
O=C(/C=C/c1ccco1)Nc1cccc(S(=O)(=O)N2CCOCC2)c1 | 1% | ? | 0% | 12% | 17µM* | 16%
COCc1c(C(=O)Nc2nc(C)cs2)oc2ccccc12 | -1% | 1% | -2% | -1% | ? | 15%
COc1cc(SC)ccc1C(=O)Nc1ccon1 | ? | 2.8µM* | -3% | ? | 13µM* | ?
Cc1ccc2cc(NC(=O)c3ccccc3)ccc2n1 | 1.8µM* | 0.4µM* | / | 0.56µM* | 1.9µM* | /
O=C(Nc1ccccc1Br)C1CC(=O)N(c2ccc3c4c(cccc24)CC3)C1 (stereo not drawn) | -5% | -6% | -2% | -13% | 0% | -14%
COc1ccccc1NC(=O)c1oc2ccccc2c1NC(=O)c1cccc(OC)c1OC | / | / | / | / | -2% | -2%
COc1ccccc1NC(=O)c1cc2ccc(O)cc2o/c1=N\O | 3% | -2% | -7% | 1% | 5.4µM* | 10%
CC(=O)c1ccc(OCc2cc(C(=O)N3CCCCCCC3)no2)cc1 | -6% | 28% | / | 14% | ? | /
COc1ccc(NC(=O)c2ccccn2)cc1OC | ? | 4µM* | -17% | ? | 17µM* | ?
COc1cc(OC)cc(C(=O)Nc2cccc(-c3cn4cccnc4n3)c2)c1 | / | / | / | / | -17% | /
O=C(/C=C\NCC(=O)c1ccccc1)c1ccc(F)cc1 | 10% | 26% | -1% | 20% | 13µM* | -14%
Cc1cc(C)nc(Nc2n[nH]c(-c3ccc(C(C)(C)C)cc3)n2)n1 | 3% | -4% | -5% | 12% | 1.7µM* | -56%
Cc1occc1C(=O)Nc1ccc2c(c1)CCC2 | 18µM* | 4µM* | 13µM* | 3.5µM* | 9.5µM* | 11µM*
CCOC(=O)c1sc(NC(=O)Cc2ccc(C)cc2)nc1C | -5% | -3% | 1% | -5% | -16% | 6%
Cc1occc1C(=O)NCCc1cccc(Cl)c1 | ? | 4µM* | -9% | ? | 21µM* | ?
CN(C)/N=C/C=C1\CC/C(=C\c2ccc(Br)cc2)C1=O | ? | ? | 0% | 17% | ? | 1%
CCOc1ccccc1/C=N/Nc1ccccc1[N+](=O)[O-] | 5% | 3.5µM* | / | ? | ? | /
Cc1nc(NC(=O)c2ccc(Cl)cc2)sc1-c1csc(Nc2cccc(F)c2)n1 | -3% | 0% | 2% | 14% | 11µM* | -9%
CCCC(=O)N(C)c1nnc(-c2ccc(OC)cc2)s1 | ? | 4µM* | -7% | 27% | 7.6µM* | 10%
Cc1ccc(-c2nn3c(C)nnc3c3ccccc23)cc1S(=O)(=O)N(C)CCO | 18µM* | -1% | 1% | -3% | 1% | ?
Clc1ccccc1Cn1nc(-c2ccccc2)nc1-c1ccccc1 | 1% | -2% | -2% | 1% | -19% | -7%[1.84 µM]
